# PubChem BioAssay (Tox21)
# Records with an inconclusive call do not appear. Activity calls are given as the source filed them. Calls follow the shape of the dose curve; as a rule, active = well fitted cell-killing curve with a large enough effect in the repeat runs; inconclusive = weak or mixed curves; inactive = flat fitted curve, though single readings scatter.
# Experiment: qHTS assay to identify small molecule antagonists of the estrogen receptor beta (ER-beta) signaling pathway - cell viability counter screen (AID 1259382);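 also: HEK293T cells carrying ER-beta-UAS-bla reporter stimulated with estradiol; nearly all actives have a fitted effect of over 55% in size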
# Settings: ER-beta-UAS-bla HEK293T viability, CellTiter-Glo luminescence, 16 h; series mostly up to 92.4 µM
# Outline: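 CellTiter-Glo ATP luminescence measured after the LiveBLAzer read in the same wells; ER-beta-UAS-bla HEK293T cells, 16 hr compound treatment with 1nM 17-beta-estradiol agonist at 37C, 5% CO2.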
row,SMILES,outcome
1,CCC1COC(=O)O1 (stereo not drawn),inactive
2,O=C1OC(=O)c2ccccc21,inactive
3,CCCOC(=O)CCCCC(=O)OCCC,inactive
4,C=CCOCC(CO)(COCC=C)COCC=C,inactive
5,CC(C)COC(=O)/C=C/c1ccccc1,inactive
6,OCCCCCCCl,inactive
7,COCC(=O)Nc1c(I)c(C(=O)NCC(O)CO)c(I)c(C(=O)N(C)CC(O)CO)c1I (stereo not drawn),inactive
8,N#CCCOCCOCCC#N,inactive
9,COC(/C=C(\C)CCC=C(C)C)OC,inactive
10,CNC(=O)NC,inactive
11,O=C(O)/C=C/c1ccccc1,inactive
12,C=CCOc1c(Br)cc(Br)cc1Br,inactive
13,CC(CC(=O)O)CC(C)(C)C (stereo not drawn),inactive
14,COC(=O)CCC(=O)O,inactive
15,O=C1OC(=O)c2cc(Oc3ccc4c(c3)C(=O)OC4=O)ccc21,inactive
16,CCCCCC1Nc2cc(C(F)(F)F)c(S(N)(=O)=O)cc2S(=O)(=O)N1 (stereo not drawn),inactive
17,COC(OC)C(C)c1ccccc1 (stereo not drawn),inactive
18,Nc1ccc(S(=O)(=O)NC(=O)c2ccccc2)cc1,inactive
19,Nc1nc(=O)n([C@@H]2O[C@H](CO)[C@@H](O)[C@@H]2F)cc1I,inactive

row,SMILES,outcome
1,CCCCCCCC/C=C\CCCCCCCC(=O)OC[C@@H](O)[C@H]1OC[C@H](O)[C@H]1O,inactive
2,O=[Si]=O,inactive
3,COc1ccc(NS(=O)(=O)c2ccc(N)cc2)nn1,inactive
4,O=C(Oc1ccccc1C(=O)O)c1ccccc1O,inactive
5,FC(F)(F)/C(=N\OCC1OCCO1)c1ccc(Cl)cc1,inactive
6,CCCCOC(=O)C(C)OC(=O)CCC (stereo not drawn),inactive
7,CCCCCCCCC(=O)OCC,inactive
8,CCC(=O)c1ccc(O)cc1,inactive
9,CCCCOC(=O)[C@@H](C)Oc1ccc(Oc2ccc(C(F)(F)F)cn2)cc1,inactive
10,CCc1nccnc1C,inactive
11,CC1=NN(c2ccc(S(=O)(=O)O)cc2)C(=O)C1N=Nc1ccccc1 (stereo not drawn),inactive
12,Nc1cc(Cl)cc(S(=O)(=O)O)c1O,inactive
13,CCN1CN(CC)CN(CC)C1,inactive
14,CC(C)CCCC(C)CC=O (stereo not drawn),inactive
15,CCC(O)C(C)(C)C (stereo not drawn),inactive
16,CC(C)C(=O)c1ccccc1,inactive
17,O=P(O)(O)OCC(O)CO (stereo not drawn),inactive
18,CCN(CCC#N)c1ccccc1,inactive
19,CC(=O)/C=C/c1ccco1,inactive
